Assay results from PubChem BioAssay (NCI).
The panel holds about 83,000 compounds, 20% with a hit somewhere; the sample as a whole holds those more often.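 Cell lines were cultured in 96-well plates, exposed to a single compound concentration, and assessed for percent growth 48 hours later.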 Calls of active or inactive are those of the source. The calls were made as follows: active = growth percent below 10; inactive = the rest.

Assays:
Test in all cases: NCI-60 one-dose screen, 48 h (100 = growth as untreated, 0 = no growth, -100 = all killed)
Details in all cases: 10 µM
BT-549 breast = system: BT-549 breast
MDA-MB-435 melanoma = system: MDA-MB-435 melanoma
MCF7 breast = system: MCF7 breast
HCT-116 colon = system: HCT-116 colon
KM12 colon = system: KM12 colon
SW-620 colon = system: SW-620 colon
HCC-2998 colon = system: HCC-2998 colon

Measured: growth

CCC1(C(C)C)NC(=O)NC1=O (stereo not drawn)
inactive: BT-549 breast 104% | MDA-MB-435 melanoma 106% | MCF7 breast 103% | HCT-116 colon 101% | KM12 colon 104%

CC[C@H](C)C(=O)O[C@H]1CCC=C2C=C[C@H](C)C(CCC3C[C@@H](O)CC(=O)O3)[C@H]21 (stereo partly drawn)
inactive: BT-549 breast 78.2% | SW-620 colon 71.6% | MCF7 breast 83.6% | HCT-116 colon 46.4% | HCC-2998 colon 89%

COc1ccc(NC(=O)CSc2nc3ccccc3c(=O)n2CCc2ccccc2)cc1
inactive: BT-549 breast 91.8% | SW-620 colon 89.1% | MCF7 breast 89.9% | HCT-116 colon 87.6% | HCC-2998 colon 106% | KM12 colon 84.4%

CSc1nn(-c2ccccc2)c2ncnc(Oc3ccc(C)cc3)c12
inactive: BT-549 breast 98% | SW-620 colon 103% | MCF7 breast 97.7% | HCT-116 colon 85.3% | HCC-2998 colon 99.4%

Nc1nc(-c2ccccc2Cl)cc(-c2ccc(Cl)cc2Cl)n1
inactive: BT-549 breast 75.3% | SW-620 colon 39% | MCF7 breast 45.7% | HCT-116 colon 33% | HCC-2998 colon 83.6% | KM12 colon 53.8%

CCN(CCCCCCN1CC(=O)N(CCCCCCN(CC)Cc2ccccc2OC)CC1=O)Cc1ccccc1OC
inactive: BT-549 breast 87.8% | MDA-MB-435 melanoma 85.9% | MCF7 breast 83.6% | HCT-116 colon 37.6% | KM12 colon 65.5%

Cc1nc2ccccc2c(N)c1-c1cc(C)c2c(C)nc3ccccc3c2n1
inactive: BT-549 breast 58.2% | MCF7 breast 31.2%
active: SW-620 colon -65.7% | HCT-116 colon -82.1% | HCC-2998 colon -35% | KM12 colon -83.2%
